# The list is not random: actives were taken first. Their share in the collection is about 2.1%.
# TDP-43 yeast inh – qHTS of TDP-43 Inhibitors; AID 652104, 2013; 410,000 tested, 1.8% active; TDP-43 expressing yeast growth rescue, BacTiter-Glo, 24 h; Potency, µM (top dose mostly 46.1 µM), usual class: activators; further: nearly all actives have a fitted effect of over 50% in size
#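 Growth rescue of TDP-43-toxic yeast measured as ATP luminescence (BacTiter-Glo). Cells grown to mid-log in raffinose, induced in galactose at OD600=0.02, exposed to compound 24 hr at 30 deg C.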
# Abeta rescue – qHTS for compounds that reverse cellular toxicity of Amyloid beta (A-beta) peptide in yeast: Primary Screen | yeast expressing A-beta42, growth rescue, OD600, 48 h; response scale: 0% DMSO, 100% iron-clioquinol control | Potency, µM (titrated, usually from 46.1 µM), hits mostly activators | 410,000 tested, 0.063% active; further: nearly all actives have a fitted effect of over 55% in size
#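 Growth rescue measured by 600 nm absorbance after 48 h yeast culture at 30 C with compound. Values normalized between DMSO and an equimolar ferric chloride plus clioquinol control.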
# aSyn yeast inh – qHTS of alpha-syn Inhibitors | AID 652106, 2013 | Potency, µM (series often up to 46.1 µM), usual class: activators | Yeast expressing alpha-synuclein, growth rescue, BacTiter-Glo, 24 h | 370,000 tested, 0.14% active; further: nearly all actives have a fitted effect of over 65% in size
#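 Galactose-induced alpha-syn yeast (OD600=0.02, raffinose-pregrown) + pinned cpd, 24 hr, 30 deg C; growth by BacTiter-Glo luminescence. Growth restoration scores as activation.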
# FUS yeast rescue – qHTS for Suppressors of FUS Proteinopathy: Primary screen using FUS-linked yeast assay; S. cerevisiae FUS-expressing, growth rescue, OD600, 24 h; Potency, µM (highest dose often 76.6 µM), most hits filed as activators; AID 1347120, 2019; 390,000 tested, 0.24% active; further: nearly all actives have a fitted effect of over 55% in size
#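 Restored growth of FUS-toxic S. cerevisiae, read as 600 nm absorbance after 24 h at 30C in galactose medium (starting OD 0.005). Controls CP55940 and DMSO.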
# Hits are given with their value; 0 = inactive; ? = inconclusive; - = no result shown. The call rests on the fitted dose curve; in most records, active means well fitted curve in the direction sought with a large enough effect; inconclusive means small, poorly fitted or top-dose-only effect, or another doubt; inactive means no such curve, though single readings can be large; an effect the other way counts as inactive or inconclusive.
SMILES,TDP-43 yeast inh,Abeta rescue,aSyn yeast inh,FUS yeast rescue
COc1cccc(NC(=O)CN(C)C(=O)c2cccc(S(=O)(=O)N3c4ccccc4CC3C)c2)c1 (configuration not stated),0,0,0,22µM
Cc1ccc2ccc(C(Nc3ccccc3)c3ccc(Cl)cc3)c(O)c2n1 (configuration not stated),5.6µM,16µM,?,0
O=[N+]([O-])c1ccc(O)c2ncccc12,0,0,0,0
COc1ccc([C@@H]2CC=C(C(=O)O)[C@H](c3ccc(Cl)cc3)N2S(=O)(=O)c2ccccc2C)cc1,18µM,0,0,?
NC(=O)Cc1nc2scc(-c3ccccc3)c2c(=O)[nH]1,0,0,0,0
O=C(c1ccco1)N1CCN(c2ncnc3scc(-c4ccc(Cl)cc4)c23)CC1,25µM,0,0,0
O=C1/C(=C/c2ccccc2O)SC(=S)N1Cc1cccnc1,12.6µM,0,0,0
Cc1ccc(/C(O)=C2\C(=O)C(=O)N(CCc3c[nH]c4ccccc34)C2c2cccnc2)cc1 (configuration not stated),0,0,0,35.5µM
O=C1CCC[C@@H]2Cc3[nH]c4c(Cl)ccc(Cl)c4c3[C@@H]3CCN1[C@H]23,28µM,0,0,0
C=CCC[C@@H](Cc1ccc(F)cc1)C(=O)OC[C@@H](NC(=O)[C@@H](CC=C)CC(=O)N[C@@H](CO)Cc1ccccc1)C(C)(C)C,0,0,0,0
CCOC(=O)c1nnn(-c2nonc2N)c1CSc1ccc(C)cc1,22µM,0,0,0
Brc1ccc(-c2nnc(-c3cccnc3)o2)cc1,10µM,0,0,0
O=C(COc1ccccc1C(=O)Nc1cccc([N+](=O)[O-])c1)Nc1ccc(Br)cc1,-,-,0,-
CCOC(=O)C1=CCN(S(=O)(=O)c2ccc(C)cc2)C1c1ccccc1 (configuration not stated),0,0,0,0
COc1cccc(C(NC(C)=O)c2nc(/C=C/c3ccccc3)cs2)c1 (configuration not stated),?,0,0,?
COc1cccc(NC(=O)c2cccc(C(=O)Nc3cccc(OC)c3)n2)c1,0,0,0,-
C[C@@H](c1ccccc1)N1C[C@@H](COCc2ccccc2)Oc2cc(N3CC[C@H](O)C3)ccc2S1(=O)=O,?,0,0,?
CCS(=O)(=O)c1ncc(Cl)c(C(=O)N(Cc2ccccc2)c2ccc(OC)cc2)n1,0,0,-,0
COc1ccc(NC(=O)COC(=O)CCCN2C(=O)c3ccccc3C2=O)cc1Cl,35.5µM,0,0,-
O=C(NC(=S)Nc1ccc(S(=O)(=O)N2CCCC2)cc1)C1CC1,0,?,0,0
Oc1ccc(-c2nccc(-c3cccs3)n2)cc1,13µM,0,0,0
c1ccc(CSc2nnc(-c3cccnc3)o2)cc1,14µM,0,0,0
CCOc1ccccc1C(=O)NCc1nc2cccnc2n1Cc1ccc(C)cc1,16µM,0,-,0
CC(C)(C)OC(=O)NCCCCCc1nnc(SCc2cccc(F)c2)o1,25µM,0,0,0
Cc1ccccc1NC(=O)/C(=C/c1ccccc1)c1ccccc1,0,0,0,0
SMILES,TDP-43 yeast inh,Abeta rescue,aSyn yeast inh,FUS yeast rescue
CSc1nc(C)c(Oc2ccccc2)c(=O)n1C,0,0,0,0
c1coc(CNc2ncnc3sc4c(c23)CCCCC4)c1,13µM,0,0,0
CCOC(=O)c1cc(S(=O)(=O)Nc2ccc(C)cc2Cl)[nH]n1,0,0,-,0
Fc1ccc(CNc2nc3ccc(Cl)cc3n3nnnc23)cc1,0,0,-,0
Cc1cc(C(=O)N/N=C/c2ccc(OCc3ccccc3)cc2)c(C)o1,13µM,?,0,0
Cc1ccc(-c2cc(NC(=O)C(C)Oc3ccccc3F)on2)cc1 (configuration not stated),0,0,-,0
Clc1cccc(CSc2nnc(-c3ccccn3)n2Cc2ccco2)c1,20µM,0,0,?
COC(=O)c1cccc(Nc2nc(-c3cccnc3)nc3ccccc23)c1,0,0,0,0
Cc1ccc(Nc2c(N)c(=O)oc3ccccc23)cc1,14.1µM,0,0,0
COc1ccc([C@@H]2CC=C(C(=O)O)[C@H](c3ccc(Br)cc3)N2S(=O)(=O)c2ccccc2C)cc1,35µM,0,0,?
C/C(Cl)=C\Cn1c(O)c(N=NC(N)=S)c2ccccc21,17.8µM,0,0,0
CC(C)C(=O)NC(c1ccc(Cl)cc1Cl)c1ccc2cccnc2c1O (configuration not stated),25µM,0,?,0
O=C(Nc1ccc(Br)c(C(F)(F)F)c1)c1ccc(C(F)(F)F)cc1,0,0,0,0
CCOc1ccc(C(=O)CCC(=O)NCC(=O)Nc2ccc(F)c(F)c2F)cc1,0,0,28.2µM,0
CC(C)Cn1c(=O)c2sccc2n2c(CCCC(=O)NC3CCCCC3)nnc12,0,0,-,0
COc1ccc(C)cc1NC(=O)c1ccc2c(c1)OCO2,13µM,0,0,0
Cc1cc(=O)oc2cc(O)cc(O)c12,0,0,0,0
Cc1ccc(-c2cn3c(n2)sc2cc(C(=O)NC4CCCc5ccccc54)ccc23)cc1 (configuration not stated),?,0,-,0
CC(=O)NCCNc1nc2cc(-c3ccccc3C)sc2c(=O)n1C,?,0,0,0
C=CCN(CC#Cc1ccc(C(F)(F)F)cc1)CC=C,-,-,-,0
CCc1ccccc1NC(=O)c1cc2sccc2n1C,12.6µM,0,0,0
CCOc1ccc(OCC(=O)Nc2c(C(=O)Nc3ccc(C)cc3)oc3ccccc23)cc1,0,0,-,0
CCN(Cc1ccccc1)C(=O)Cn1c(=O)n(-c2ccc(Cl)cc2)c(=O)c2c(C)c(C)sc21,0,0,-,0
CC(=O)C1=C(C)NC(SCC(=O)c2cc(Cl)ccc2Cl)=C(C#N)C1c1ccco1 (configuration not stated),0,0,0,25µM
CC(C)N(C(=O)[C@H]1C[C@H](CC(=O)NCc2ccco2)C(=O)N2CCc3c([nH]c4ccc(Cl)cc34)[C@]12C)C(C)C,35.5µM,0,0,?
SMILES,TDP-43 yeast inh,Abeta rescue,aSyn yeast inh,FUS yeast rescue
COc1ccc(-c2nc(SCC(=O)Nc3ccc4c(c3)OCO4)c(-c3ccccc3)[nH]2)cc1,0,0,-,0
CCOc1ccc(-c2csc(N3CCC(C(N)=O)CC3)n2)cc1,-,-,-,0
Cc1ccc(NC(=O)Cc2sc(C)nc2-c2ccc(C)cc2)cc1,0,0,0,-
CCN(CC)C(=O)CC[C@H]1CC[C@]2(CCCN(Cc3cccs3)C2)O1,-,-,-,0
CC(=O)Nc1ccc(-c2ccnc3c2CC(C(=O)Nc2cccc(Oc4ccccc4)c2)O3)cc1 (configuration not stated),?,0,0,11µM
N#CC(c1ccc(Cl)nn1)c1ccc(Cl)cc1Cl (configuration not stated),13µM,0,0,0
O=C(c1cc(=O)c2ccccc2o1)N1CCN(c2ccccc2F)CC1,14µM,0,0,0
Cc1ccc(N2C(=O)C(CC(=O)Nc3ccccc3)N(CCC3=CCCCC3)C2=O)cc1 (configuration not stated),0,0,-,?
CCc1cc(=O)oc2cc(C)c(CN3CCCC(C)C3)c(O)c12 (configuration not stated),0,0,0,7.1µM
Cc1ccc2ccc(C(Nc3ccccc3)c3ccccc3)c(O)c2n1 (configuration not stated),?,?,?,0
CC(=O)Oc1cc2c(c3ccccc13)CCC2=O,?,0,0,0
Cc1ccc(C)n1NC(=O)c1ccccc1,0,0,0,20µM
Cc1c(/C=C/c2ccnc3ccccc23)ccc(N(C)C)c1C,-,-,0,-
C=CCn1c(O)c(N=NC(=S)Nc2cccc(C)c2)c2ccccc21,11.2µM,?,?,-
CC(=O)c1cccc(Nc2ccc(Br)cc2)c1,14.1µM,0,0,0
COc1cccc(/C=C2\SC(=S)N(CCCC(=O)N(CCO)c3ccccc3)C2=O)c1,22µM,0,?,?
CC(C)CCn1c(=O)c2sccc2n2c(CCCC(=O)Nc3ccc(F)c(Cl)c3)nnc12,0,0,-,0
Cc1cccc(N2CCN(C(=O)Cn3ncc4c3-c3ccccc3OC4)CC2)c1C,18µM,0,-,?

# Source: PubChem (National Center for Advancing Translational Sciences (NCATS))
